{"source": "PubChem BioAssay (NCI)", "note": "The panel holds about 79,000 compounds, 15% with a hit somewhere; the sample as a whole holds those more often. Calls of active or inactive are those of the source. Rule as the data show it: active = growth inhibition above about 70%; inactive = the rest.", "data": [{"assay": "NCI Yeast Anticancer Drug Screen. Data for the mlh1 rad18 strain (AID 175)", "conditions": "S. cerevisiae mlh1 rad18 strain growth inhibition; at 5.0 µM (retest, dose inferred, filed as 0.5); active compounds read high", "summary_of_the_method": "(§1)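 Steps: expose repair-defective yeast to compound; measure growth; express inhibition against vehicle-treated controls.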", "values": [{"compound": "CC(=O)OC(OC(C)=O)c1ccc2ccc3cccc4ccc1c2c34", "growth inhibition": "-3% (inactive)"}, {"compound": "C[N+]1=C(/C=C\\c2ccc(O)c3ccccc23)C(C)(C)c2ccccc21", "growth inhibition": "28% (inactive)"}, {"compound": "CCCCC(O)CCCC", "growth inhibition": "31% (inactive)"}, {"compound": "Nc1ccc(O)c2ccccc12", "growth inhibition": "11% (inactive)"}, {"compound": "O=C1CCC(Cc2ccc(C(F)(F)F)cc2)C(=O)N1", "note": "(centres undefined)", "growth inhibition": "-4% (inactive)"}, {"compound": "CCCCCCCC[N+](C)(C)Cc1ccc(C[N+](C)(C)CCCCCCCC)cc1", "growth inhibition": "0% (inactive)"}, {"compound": "CC(C)(N)COB(c1ccccc1)c1ccccc1", "growth inhibition": "-7% (inactive)"}, {"compound": "CCCCC(Oc1cc(C(C)(C)C)c(O)c(C(C)(C)C)c1)C(=O)O", "note": "(centres undefined)", "growth inhibition": "27% (inactive)"}, {"compound": "CCCCCCCCN(CCCCCCCC)Cc1ccc(Br)cc1", "growth inhibition": "97% (active)"}, {"compound": "CCc1cc2c(c3c1C(=O)CC3)C(C)(C)CCC2", "growth inhibition": "-6% (inactive)"}, {"compound": "FC(F)(F)c1ccc(Cl)c(NC(=S)SC2CCCCC2)c1", "growth inhibition": "7% (inactive)"}, {"compound": "NC(N)=Nc1ccc(Cc2ccc(N=C(N)N)cc2)cc1", "growth inhibition": "-6% (inactive)"}, {"compound": "Nc1ccc(-c2cccc(-c3ccccc3)c2)cc1", "growth inhibition": "-27% (inactive)"}, {"compound": "COc1cc(CSc2ccc(O)cc2)cc(OC)c1OC", "growth inhibition": "-5% (inactive)"}, {"compound": "CC(C)N(CC(=O)c1ccc2cc(Cl)c3ccccc3c2c1)C(C)C", "growth inhibition": "39% (inactive)"}, {"compound": "Cc1c(N2CCCC2)cc2c(c1NC(=O)c1ccccc1Cl)C(C)(C)CC2(C)C", "growth inhibition": "22% (inactive)"}, {"compound": "CNc1ccc([N+](=O)[O-])cc1", "growth inhibition": "0% (inactive)"}, {"compound": "CC(C)(C)OC(=O)c1ccc(NCC2=C(Br)C(=O)C=CC2=O)cc1", "growth inhibition": "14% (inactive)"}, {"compound": "CCN(CC)CCNc1ccc(C)c2oc3ccc(O)cc3c(=O)c12", "growth inhibition": "-1% (inactive)"}, {"compound": "CCS(=O)(=O)c1ccc(NC(=O)OC2CCCCCCC2)cc1", "growth inhibition": "6% (inactive)"}, {"compound": "Cc1cc2c(c3c1C(=O)CC3)C(C)(C)CC2(C)C", "growth inhibition": "-3% (inactive)"}, {"compound": "O=C(O)/C=C\\c1cc2ccccc2c2ccccc12", "growth inhibition": "18% (inactive)"}, {"compound": "CC[N+](C)(CC)CCC[n+]1c(-c2ccccc2)c2cc(N)ccc2c2ccc(N)cc21", "growth inhibition": "4% (inactive)"}, {"compound": "Cn1nc2c(c(Cl)c1=O)Nc1ccccc1O2", "growth inhibition": "-25% (inactive)"}, {"compound": "COC(=O)CSc1nc2[nH]c(SC)c(C(N)=O)c2c(=O)n1-c1ccccc1", "growth inhibition": "-14% (inactive)"}, {"compound": "O=S(=O)(Nc1ccc(Cl)cc1)c1ccccc1", "growth inhibition": "-5% (inactive)"}, {"compound": "COc1ccc(C(=O)Nc2ccc(Cl)cc2)cc1", "growth inhibition": "-8% (inactive)"}, {"compound": "C=CCOC(=O)CCC(=O)N(CC)CC", "growth inhibition": "-2% (inactive)"}, {"compound": "N#CCC(=O)N/N=C(/CC1(O)C(=O)Nc2c(Cl)cc(Cl)cc21)c1ccccc1", "note": "(centres undefined)", "growth inhibition": "5% (inactive)"}, {"compound": "CCCCOC(=O)c1cnc[nH]c1=O", "growth inhibition": "24% (inactive)"}, {"compound": "N#Cc1ccccc1[N+](=O)[O-]", "growth inhibition": "4% (inactive)"}, {"compound": "CCCCOC(=O)c1ccc(O)c(OC)c1", "growth inhibition": "0% (inactive)"}]}, {"assay": "NCI Yeast Anticancer Drug Screen. Data for the mlh1 rad18 strain (AID 175)", "conditions": "S. cerevisiae mlh1 rad18 strain growth inhibition; at 50.0 µM (retest, dose inferred, filed as 5.0); active compounds read high", "summary_of_the_method": "as §1", "values": [{"compound": "CC(=O)OC(OC(C)=O)c1ccc2ccc3cccc4ccc1c2c34", "growth inhibition": "89% (active)"}, {"compound": "C[N+]1=C(/C=C\\c2ccc(O)c3ccccc23)C(C)(C)c2ccccc21", "growth inhibition": "82% (active)"}, {"compound": "CCCCC(O)CCCC", "growth inhibition": "25% (inactive)"}, {"compound": "Nc1ccc(O)c2ccccc12", "growth inhibition": "90% (active)"}, {"compound": "O=C1CCC(Cc2ccc(C(F)(F)F)cc2)C(=O)N1", "note": "(centres undefined)", "growth inhibition": "3% (inactive)"}, {"compound": "CCCCCCCC[N+](C)(C)Cc1ccc(C[N+](C)(C)CCCCCCCC)cc1", "growth inhibition": "33% (inactive)"}, {"compound": "CC(C)(N)COB(c1ccccc1)c1ccccc1", "growth inhibition": "99% (active)"}, {"compound": "CCCCC(Oc1cc(C(C)(C)C)c(O)c(C(C)(C)C)c1)C(=O)O", "note": "(centres undefined)", "growth inhibition": "97% (active)"}, {"compound": "CCCCCCCCN(CCCCCCCC)Cc1ccc(Br)cc1", "growth inhibition": "99% (active)"}, {"compound": "CCc1cc2c(c3c1C(=O)CC3)C(C)(C)CCC2", "growth inhibition": "97% (active)"}, {"compound": "FC(F)(F)c1ccc(Cl)c(NC(=S)SC2CCCCC2)c1", "growth inhibition": "97% (active)"}, {"compound": "NC(N)=Nc1ccc(Cc2ccc(N=C(N)N)cc2)cc1", "growth inhibition": "-4% (inactive)"}, {"compound": "Nc1ccc(-c2cccc(-c3ccccc3)c2)cc1", "growth inhibition": "97% (active)"}, {"compound": "COc1cc(CSc2ccc(O)cc2)cc(OC)c1OC", "growth inhibition": "-4% (inactive)"}, {"compound": "CC(C)N(CC(=O)c1ccc2cc(Cl)c3ccccc3c2c1)C(C)C", "growth inhibition": "98% (active)"}, {"compound": "Cc1c(N2CCCC2)cc2c(c1NC(=O)c1ccccc1Cl)C(C)(C)CC2(C)C", "growth inhibition": "91% (active)"}, {"compound": "CNc1ccc([N+](=O)[O-])cc1", "growth inhibition": "19% (inactive)"}, {"compound": "CC(C)(C)OC(=O)c1ccc(NCC2=C(Br)C(=O)C=CC2=O)cc1", "growth inhibition": "99% (active)"}, {"compound": "CCN(CC)CCNc1ccc(C)c2oc3ccc(O)cc3c(=O)c12", "growth inhibition": "43% (inactive)"}, {"compound": "CCS(=O)(=O)c1ccc(NC(=O)OC2CCCCCCC2)cc1", "growth inhibition": "90% (active)"}, {"compound": "Cc1cc2c(c3c1C(=O)CC3)C(C)(C)CC2(C)C", "growth inhibition": "64% (inactive)"}, {"compound": "O=C(O)/C=C\\c1cc2ccccc2c2ccccc12", "growth inhibition": "99% (active)"}, {"compound": "CC[N+](C)(CC)CCC[n+]1c(-c2ccccc2)c2cc(N)ccc2c2ccc(N)cc21", "growth inhibition": "49% (inactive)"}, {"compound": "Cn1nc2c(c(Cl)c1=O)Nc1ccccc1O2", "growth inhibition": "-14% (inactive)"}, {"compound": "COC(=O)CSc1nc2[nH]c(SC)c(C(N)=O)c2c(=O)n1-c1ccccc1", "growth inhibition": "-19% (inactive)"}, {"compound": "O=S(=O)(Nc1ccc(Cl)cc1)c1ccccc1", "growth inhibition": "63% (inactive)"}, {"compound": "COc1ccc(C(=O)Nc2ccc(Cl)cc2)cc1", "growth inhibition": "-11% (inactive)"}, {"compound": "C=CCOC(=O)CCC(=O)N(CC)CC", "growth inhibition": "-10% (inactive)"}, {"compound": "N#CCC(=O)N/N=C(/CC1(O)C(=O)Nc2c(Cl)cc(Cl)cc21)c1ccccc1", "note": "(centres undefined)", "growth inhibition": "16% (inactive)"}, {"compound": "CCCCOC(=O)c1cnc[nH]c1=O", "growth inhibition": "12% (inactive)"}, {"compound": "N#Cc1ccccc1[N+](=O)[O-]", "growth inhibition": "93% (active)"}, {"compound": "CCCCOC(=O)c1ccc(O)c(OC)c1", "growth inhibition": "3% (inactive)"}]}]}
